The values that follow come from PubChem BioAssay (NCI).

The panel holds about 83,000 compounds, 20% with a hit somewhere; the sample as a whole holds those more often.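 Cell lines were cultured in 96-well plates, exposed to a single compound concentration, and assessed for percent growth 48 hours later.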 Unmarked numbers belong to inactive results. Activity calls are given as the source filed them. How the source made its calls: active means growth percent below 10; inactive means the rest.

Test systems include NCI-H23 lung; NCI-H226 lung; NCI-H322M lung; HOP-62 NSCLC; NCI-H460 lung; HOP-92 NSCLC; A549/ATCC NSCLC; 786-0 renal; COLO 205 colon; DU-145 prostate; K-562 leukemia; MALME-3M melanoma; MDA-MB-231 breast; RXF 393 renal; SF-268 CNS; SF-295 CNS; SF-539 CNS; UACC-257 melanoma; M14 melanoma.
Assay in all cases: NCI-60 one-dose screen, 48 h (100 = growth as untreated, 0 = no growth, -100 = all killed)
Common to all, as to conditions: 10 µM unless noted

For the compound `CCN(CC)c1ccc(N=C2C=CC(=O)C=C2NC(C)=O)cc1`, the growth with NCI-H23 lung was 92.9%; with NCI-H226 lung it was 93.7%; in the assay with NCI-H322M lung it was 105%; in the assay on HOP-62 NSCLC, 107%; in the assay with NCI-H460 lung, 106%; with HOP-92 NSCLC, 104%. For the same compound, the growth in the assay on A549/ATCC NSCLC was 100%; in the assay with 786-0 renal, 111%; in the assay on COLO 205 colon, 96.8%; in the assay with DU-145 prostate, 111%; with K-562 leukemia, 77.9%; in the assay on MALME-3M melanoma it was 142%. Further, the growth was 81.7% with MDA-MB-231 breast; 94.8% with RXF 393 renal; 94% in the assay on SF-268 CNS; 115% with SF-295 CNS; 95.3% in the assay with SF-539 CNS; 90.7% with UACC-257 melanoma. For the same compound, in the assay on M14 melanoma, the growth is 109%.
For `COc1ccc(-c2cc(-c3cccnc3)nc(S(=O)(=O)CC(=O)Nc3ccc(C)cc3)c2C#N)cc1OC`, the growth in the assay with NCI-H23 lung is 85%; in the assay on NCI-H226 lung, 94.2%; with NCI-H322M lung it was 91.7%; in the assay on HOP-62 NSCLC it was 96.8%; in the assay on NCI-H460 lung, 101%; in the assay with HOP-92 NSCLC, 76%. For the same compound, the growth was 93.4% in the assay on A549/ATCC NSCLC; 87.9% in the assay with 786-0 renal; 96.5% in the assay with COLO 205 colon; 95% in the assay with DU-145 prostate; 102% with K-562 leukemia; 94.7% in the assay with MALME-3M melanoma. The growth in the assay with MDA-MB-231 breast is 77.6%; with RXF 393 renal it was 90.4%; in the assay on SF-268 CNS it was 83.5%; in the assay on SF-295 CNS, 97.9%; in the assay on SF-539 CNS, 95.1%; in the assay on UACC-257 melanoma, 104%. Besides, in the assay on M14 melanoma, the growth is 111%.
Regarding `Cc1sc2nc(N3CCCCC3)[nH]c(=O)c2c1C`, the growth was 95.8% with NCI-H23 lung; 88% in the assay on NCI-H226 lung; 102% with NCI-H322M lung; 93.3% in the assay with HOP-62 NSCLC; 101% in the assay with NCI-H460 lung; 93.8% with HOP-92 NSCLC. The growth in the assay on A549/ATCC NSCLC is 83.2%; with 786-0 renal, 94.1%; in the assay with COLO 205 colon it was 100%; in the assay with DU-145 prostate, 111%; in the assay with K-562 leukemia, 91.2%; with MALME-3M melanoma, 100%. The growth is 99.4% in the assay with MDA-MB-231 breast; 101% in the assay on RXF 393 renal; 98% with SF-268 CNS; 97% in the assay with SF-295 CNS; 97.9% in the assay on SF-539 CNS; 89.1% in the assay on UACC-257 melanoma. Besides, the growth in the assay on M14 melanoma is 98.8%.
Turning to `CCOC(=O)C(Br)=P(c1ccccc1)(c1ccccc1)c1ccccc1`, the growth is 109% with NCI-H23 lung; 104% in the assay with NCI-H226 lung; 99.4% with NCI-H322M lung; 114% in the assay with HOP-62 NSCLC; 116% in the assay on NCI-H460 lung; 101% in the assay on HOP-92 NSCLC. For the same compound, the growth in the assay with A549/ATCC NSCLC was 106%; in the assay with 786-0 renal, 103%; with COLO 205 colon, 103%; with DU-145 prostate, 124%; in the assay with K-562 leukemia, 105%; in the assay on MALME-3M melanoma, 94.3%. Also, the growth is 92.6% in the assay on MDA-MB-231 breast; 79.9% with RXF 393 renal; 120% with SF-268 CNS; 110% in the assay on SF-295 CNS; 101% with SF-539 CNS; 98.9% with UACC-257 melanoma. Further, the growth in the assay on M14 melanoma is 111%.
`CCCc1n(Cc2ccc3ccccc3c2)cc[n+]1Cc1ccc2ccccc2c1`: the growth in the assay on NCI-H23 lung is -28.2% (active); in the assay with NCI-H226 lung it was 0.228% (active); in the assay on NCI-H322M lung it was 23.2%; in the assay on HOP-62 NSCLC, 5.82% (active); with NCI-H460 lung, 3.26% (active); with HOP-92 NSCLC, -38.3% (active). Moreover, the growth was 31.6% in the assay with A549/ATCC NSCLC; 9.55% (active) in the assay with 786-0 renal; -66.9% (active) with COLO 205 colon; 20.3% in the assay on DU-145 prostate; 2.49% (active) in the assay with K-562 leukemia; -49.6% (active) in the assay with MALME-3M melanoma. For the same compound, the growth is -80.1% (active) in the assay with MDA-MB-231 breast; -30.4% (active) with RXF 393 renal; 7.55% (active) in the assay on SF-268 CNS; -1.49% (active) in the assay on SF-295 CNS; 1.21% (active) with SF-539 CNS; -33.6% (active) in the assay on UACC-257 melanoma. The growth in the assay on M14 melanoma is -28.4% (active).
As for `COc1cc(NC(=O)NCc2ccco2)ccc1-c1ccc(NC(=O)NCc2ccco2)cc1OC`, the growth is 49.4% in the assay with NCI-H23 lung; 14.1% with NCI-H226 lung; 49.5% in the assay on NCI-H322M lung; 33.8% in the assay with HOP-62 NSCLC; 35.8% in the assay on NCI-H460 lung; 23% in the assay with HOP-92 NSCLC. Further, the growth in the assay on A549/ATCC NSCLC was 34.6%; in the assay with 786-0 renal it was 40.1%; in the assay with COLO 205 colon, 64.9%; with DU-145 prostate, 56.6%; in the assay with K-562 leukemia it was 36%; in the assay with MALME-3M melanoma it was 78%. The growth with MDA-MB-231 breast was 43.2%; with RXF 393 renal, -10.7% (active); in the assay on SF-268 CNS, 56.8%; with SF-295 CNS it was 46.3%; in the assay on SF-539 CNS it was -1.88% (active); in the assay with UACC-257 melanoma it was 51%. Moreover, in the assay on M14 melanoma, the growth was 64.3%.
Regarding `Fc1ccccc1C1c2ccccc2-c2nccn21` (configuration not stated), the growth with NCI-H23 lung was 87%; in the assay with NCI-H226 lung, 88.1%; in the assay with NCI-H322M lung it was 96.2%; in the assay on HOP-62 NSCLC, 98.4%; with NCI-H460 lung, 110%; in the assay with HOP-92 NSCLC, 61.8%. Also, the growth with A549/ATCC NSCLC is 94.9%; in the assay with 786-0 renal it was 89.7%; in the assay on COLO 205 colon, 111%; with DU-145 prostate it was 99.2%; in the assay with K-562 leukemia, 73.9%; with MALME-3M melanoma, 98.2%. The growth in the assay with MDA-MB-231 breast was 102%; with RXF 393 renal it was -1.68% (active); with SF-268 CNS, 109%; with SF-295 CNS, 89.3%; in the assay on SF-539 CNS, 98.9%; with UACC-257 melanoma, 96.6%. The growth with M14 melanoma was 104%.
For `COc1cc(/C=C/C(=O)C(C(=O)/C=C/c2ccc(OC(=O)CCNc3nnc(C)s3)c(OC)c2)C(=O)CCNc2nnc(C)s2)ccc1OC(=O)CCNc1nnc(C)s1`, the growth was 11.9% in the assay with NCI-H23 lung; 24.5% in the assay with NCI-H226 lung; 42.1% with NCI-H322M lung; 27.6% with HOP-62 NSCLC; -29% (active) in the assay on NCI-H460 lung; -16.4% (active) in the assay with HOP-92 NSCLC. In addition, the growth in the assay on A549/ATCC NSCLC was 34.3%; in the assay with 786-0 renal, -38% (active); in the assay with COLO 205 colon, -26.3% (active); with DU-145 prostate, -14.5% (active); in the assay on K-562 leukemia it was -11.8% (active); in the assay with MALME-3M melanoma it was -29.7% (active). Besides, the growth in the assay on MDA-MB-231 breast is -4.77% (active); in the assay on RXF 393 renal it was -70.2% (active); with SF-268 CNS, 19.8%; with SF-295 CNS, 2.23% (active); in the assay on SF-539 CNS it was -15.8% (active); in the assay on UACC-257 melanoma it was 46.5%. The growth in the assay on M14 melanoma was -2.91% (active).
